Results taken from PubChem BioAssay (NCATS).
Inconclusive results are not listed. Values without a mark were called inactive. The source made the active and inactive calls. Calls follow the shape of the full dose curve.

These compounds were tested against Estrogen receptor (Homo sapiens) (UniProt P03372) (assay: qHTS assay for small molecule agonists of estrogen receptor alpha signaling (AID 588514; also: nearly all actives have a fitted effect of over 70% in size;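 as to activation: 0% = vehicle only and 100% = reference agonist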)). Conditions: ER-alpha-UAS-bla HEK293, beta-lactamase ratio, 18 h; series mostly up to 76.8 µM; activation: at the top concentration.
Sequence of Estrogen receptor (Homo sapiens) (P03372 whole entry, looked up): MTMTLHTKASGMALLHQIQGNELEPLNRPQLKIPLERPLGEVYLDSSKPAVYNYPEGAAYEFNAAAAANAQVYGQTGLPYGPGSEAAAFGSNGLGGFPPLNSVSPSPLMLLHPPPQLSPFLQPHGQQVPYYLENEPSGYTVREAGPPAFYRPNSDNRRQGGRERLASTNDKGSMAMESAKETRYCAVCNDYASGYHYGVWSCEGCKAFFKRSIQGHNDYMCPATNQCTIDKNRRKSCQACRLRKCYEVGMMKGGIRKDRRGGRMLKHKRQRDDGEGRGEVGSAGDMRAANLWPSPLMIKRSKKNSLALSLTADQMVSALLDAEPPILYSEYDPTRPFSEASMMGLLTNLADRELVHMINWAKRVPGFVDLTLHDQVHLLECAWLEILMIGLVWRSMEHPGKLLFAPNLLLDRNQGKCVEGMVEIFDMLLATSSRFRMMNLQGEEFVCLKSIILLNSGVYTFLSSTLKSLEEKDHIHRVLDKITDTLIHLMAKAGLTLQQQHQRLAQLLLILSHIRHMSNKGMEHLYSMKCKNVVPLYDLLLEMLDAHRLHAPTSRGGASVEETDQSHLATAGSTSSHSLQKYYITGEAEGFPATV
Description: NIH Chemical Genomics Center [NCGC]
U.S. Environmental Protection Agency [EPA]
National Institutes of Environmental Health Sciences [NIEHS]
National Toxicology Program [NTP]
Estrogen receptor alpha (ER-alpha) is an important member of nuclear hormone receptors. ER-alpha plays important role in breast cancer as well as in other women's health issues. The majority of breast cancers is estrogen receptor (ER) positive and depends on estrogen for growth. There is also growing concern for some of environmental chemicals which may contribute the increasing the incidence of breast cancer. Therefore, it is important to understand the effect of environmental chemicals in ER-alpha signaling pathway.
NCGC Assay Protocol Summary
Using a beta-lactamase reporter-gene under control of the ER response element, a cell-based assay [ER-alpha-UAS-bla GripTiteTM cell-Based Assay from Invitrogen] was used to measure ER-alpha signaling pathway in agonist mode. ER-alpha-UAS-bla-GripTite HEK 293 cells were used with assay medium containing 2% charcoal/dextran treated FBS, 0.1 mM NEAA and 1 mM sodium pyruvate. Cells were cultured in this assay medium overnight in the flasks before the assay. The assay was performed in clear bottom black Greiner 1536-well plates. 17-beta-estradiol was used as a positive control in the screen. Library compounds were measured for their ability to either stimulate the reporter gene activity. Compounds were screened in a titration series in 1536-well format. […] Data was normalized relative to 17-beta-estradiol control (20 nM, 100%), and DMSO only wells (basal, 0%). Concentration-response titration points for each compound were fitted to the Hill equation yielding concentrations of half-maximal stimulation (EC50) and maximal response (efficacy) values.
qHTS protocol for ER-alpha beta-lactamase assay in agonist mode
[Step] [Parameter] [Value] [Description]
1. Reagent; 6 uL; 5000 cells/well
2. Incubation; 37 C for 4 hrs
4. Controls (17-beta-estradiol); 23 nL
- Dose response, start 1uM, 1:3 dilutions with duplicates
- Two columns with 20 and 0.5 nM (final) concentration.
5. Incubation; 37 C for 18 hrs
6. Detection reagent; 1 uL of CCF4-dye
7. Incubation; RT for 2 hrs
8. Detection; Fluorescence; Envision plate reader or Acumen plate reader
`Oc1ccc(Cl)cc1Cc1cc(Cl)ccc1O` was tested, and the Potency was “inactive”. In the case of `CCOc1ccc(NC(C)=O)cc1`, the Potency is reported as “inactive”. With `CCCCC(CC)COC(=O)c1ccc(N(C)C)cc1` (centres undefined) the Potency was “inactive”. `CCOc1ccccc1C(N)=O` was tested, and the “activation” value was -0.921%. In the case of `CCCCCCCC/C=C\CCCCCCCCN`, the “activation” value is reported as -2.04%. `NC(=O)c1ccccc1O` was tested, and the “activation” value was 8.42%. With `O=C(O)c1ccc(S(=O)(=O)N(Cl)Cl)cc1` the “activation” value was -0.991%. `CCCCCCCCCCCCCCCCO` was tested, and the “activation” value was 3.54%. `CCCCCCCCOc1ccc(C(=O)c2ccccc2)c(O)c1` was tested, and the “activation” value was -1.73%. For `C/C=C/c1ccc(O)c(OC)c1`, the Potency was “inactive”. `C#C[C@]1(O)CC[C@H]2[C@@H]3CCC4=Cc5oncc5C[C@]4(C)[C@H]3CC[C@@]21C` was tested, and the Potency was 3.16 µM (active). `CC(C)(C)CC(C)(C)c1ccc(O)c(-n2nc3ccccc3n2)c1` was tested, and the “activation” value was -4.85%. In the case of `COc1ccc(C(Cl)=C(c2ccc(OC)cc2)c2ccc(OC)cc2)cc1`, the “activation” value is reported as -1.11%. For `CN(C)C(=O)Nc1ccc(Cl)c(Cl)c1`, the “activation” value was 3.32%.
